Screening data from PubChem.
These entries were drawn from the full list.
aSyn UTR act = Activators via SNCA 5'UTR binding, MLPCN | alpha-synuclein 5'UTR reporter, activators screen | activity score, % (tested at 7.5 µM), hits read low | actives 7.1% (n = 300,000) | AID 1814, 2009; in the data active = activity score below about -60%
The depositor's hits bear a star.

SMILES	aSyn UTR act
CCOC(=O)c1cnn(-c2ncnc3sc4c(c23)CCC4)c1N	-75*
CCCCNC(=O)/C=C/c1cccs1	-86*
COc1ccc(NC(=O)c2cnn(-c3ccccc3)c2C)cc1	-62*
CN1CCc2c(sc3c2C(=O)NC(c2cn(Cc4ccccc4)c4ccccc24)N3)C1 (configuration not stated)	64
Cc1ccc(C)c(NC(=O)c2cc(-c3cc(C)ccc3O)n[nH]2)c1	-211*
O=C(Nc1nc2ccccc2s1)c1cc(-c2ccccc2)nn1-c1ccccc1	-137*
COc1ccccc1N1CCN(/N=C/C=C\c2ccco2)CC1	-136*
CC1(C(=O)OCC(=O)c2c[nH]c3ccccc23)CC1(Cl)Cl (configuration not stated)	-260*
CCOC(=O)c1sc(NC(=O)/C=C/c2ccccc2)nc1C	-95*
COc1ccc(CCn2c(-c3ccccc3)nc3c(c(=O)c4ccccc4n3C)c2=O)cc1	-86*
Cc1c(CCC(=O)N2CCC[C@H]2C(=O)O)c(=O)oc2cc3oc4c(c3cc12)CCCC4	77
Cn1cc(C(=O)Nc2ccccn2)c(=O)c2ccccc21	-114*
CC(C)(C)C(=O)N1CCc2cc(-c3csc(N)n3)ccc21	66
Cc1ccc(NCC(=O)Nc2ccc(Br)cc2)cc1F	-77*
Cc1ccc(C(=O)C(C(=O)/C=C/c2ccccc2)=C2SCCCS2)cc1	-102*
COc1ccc(C(=O)Nc2ccccc2C(=O)Nc2ccncc2)cc1	-105*
O=C(CSc1nc2ccsc2c(=O)n1NC(=O)c1ccccc1)NCc1ccco1	-70*
CCOc1ccc2nc(NC(=O)Cn3[nH]c(=O)c4ccccc4c3=O)sc2c1	-105*
Cc1cc(C(=O)Nc2ccc3c(c2)CCC3)ccc1[N+](=O)[O-]	-187*
COc1ccc(OC)c(Nc2c3c(nc4ccccc24)CCC3)c1	106
CCCc1cc(=O)n2c([nH]c3ccccc32)c1C#N	-70*
Cc1noc(C)c1COc1cccc(C(=O)OCC(=O)N2CC(=O)Nc3ccccc32)c1	65
Cc1c(Cl)cccc1NC(=O)c1cc(-c2ccco2)on1	-108*
Nc1nc(NC(=O)c2cccs2)nn1-c1ccccc1	-115*
CCOC(=O)c1c(C)[nH]c(C2=NNC(=Nc3cccc(Cl)c3)SC2)c1C	-74*
SMILES	aSyn UTR act
Cc1cccc(NC(=O)NC(=O)c2ccccc2)n1	-139*
O=C(CSc1ncn[nH]1)Nc1nc(-c2ccccc2)ns1	-63*
Cc1ccc(C(=O)NCCc2ccncc2)cc1	-114*
O/C(=C\c1nc2ccccc2nc1/C=C(\O)c1ccccc1)c1ccccc1	-73*
Nc1ccc(S(=O)(=O)Nc2nccc(/C=C/c3ccccc3F)n2)cc1	-65*
COc1ccc2oc3ccccc3c(=O)c2c1	-162*
Cc1ccc(NC(=O)N/C=C/c2ccc(Cl)cc2)cc1	-94*
Cc1cc(C)c(C#N)c(SCC(=O)Nc2ccccc2C(N)=O)n1	-64*
COc1cccc(/C=N/NC(=O)N/N=C/c2cccc(OC)c2O)c1O	53
CSc1cccc(NC(=O)c2cnn3ccccc23)c1	-100*
Cc1occc1C(=O)N/N=C/c1ccc2c(c1)OCO2	-67*
CCCc1ccc2oc(C(=O)N(C)Cc3nccs3)c(C)c2c1	-149*
CCOc1ccc(-c2csc3nc[nH]c(=O)c23)cc1	-154*
CC#CCCCC(=O)Nc1ccccc1C(=O)O	-75*
COc1ccccc1-c1cc(C(=O)Nc2cccnc2)no1	55
CCCOc1ccccc1C1CC(=O)Nc2cc3c(cc21)OCCO3 (configuration not stated)	103
O=[N+]([O-])c1ccc2nc(-c3ccc(Cl)cc3)n(OCc3ccccc3)c2c1	-243*
CCc1ccc(O)c(N=Cc2cccc(C)c2O)c1	-131*
CCCc1cnc(N2CCN(C(=S)NC)CC2)nc1	-111*
O=C(CNc1ccc2c(c1)OCO2)N/N=C\c1cn(Cc2ccccc2)c2ccccc12	81
O=C(NC(=S)Nc1ccccn1)c1ccccc1	-133*
CC1CCC(C(C)C)C(=O)/C1=C/c1ccc(N)cc1 (configuration not stated)	-173*
CCN1/C(=C2/SC(=S)N(C)C2=O)C=Cc2cc(C)ccc21	-68*
NS(=O)(=O)c1ccc(O)c(NC(=O)c2ccc([N+](=O)[O-])o2)c1	-62*
N#CCSc1ccc2nc(-c3ccccc3)cn2n1	-104*
SMILES	aSyn UTR act
Cc1nc(NCc2ccco2)c2c(C)c(C)sc2n1	-177*
O=C(NC1CCCC1)c1cc(-c2ccc(Cl)c(Cl)c2)on1	-151*
COc1ccccc1N1CCN(C(=O)C2c3ccccc3Oc3ccccc32)CC1	81
Cc1ccc(-n2c(C)c(C)c3c(NCCO)ncnc32)cc1	-107*
COc1ccc(-c2nc3ccccc3o2)cc1OC	-82*
O=C(c1ccc(Cl)cc1)c1coc2ccc(O)cc12	-128*
Cc1[nH]c2ccccc2c1C(=O)CSC(=S)N(C)C	-76*
O=C(NC(=S)Nc1ccc2nc[nH]c2c1)c1ccccc1	-116*
CCc1ccc(Oc2cc(C)nc(N)n2)cc1	-92*
O=C(Cc1ccccc1[N+](=O)[O-])NCc1ccc(Cl)cc1	-94*
O=C(Nn1c(SCc2cccc([N+](=O)[O-])c2)nc2ccccc2c1=O)c1ccccc1	-145*
O=C(/C=C/c1ccco1)NC(=S)Nc1ccccc1	-104*
c1ccc(-c2nnnc3ccccc23)cc1	-165*
COCC(=O)Nc1c(C(=O)Nc2ccc3c(c2)OCO3)oc2ccccc12	-117*
Cc1nn(-c2ccccc2)c2sc(C(=O)NC3CC3)cc12	-100*
O=C(CCl)N(c1ccccc1)C1CCS(=O)(=O)C1 (configuration not stated)	-109*
O=C(/C=C/N1CCOCC1)c1cc2ccccc2o1	-82*
COC(=O)c1ccc(COc2ccccc2/C=C(\C#N)C(=O)Nc2ccc(C)cc2)cc1	-154*
O=[N+]([O-])c1ccccc1/C=N\N1CCN(c2ccccc2)CC1	-201*
O=C(N/N=C(\c1ccccc1)c1cccnc1)c1cccc(F)c1	80
O=C(CSc1ccccn1)Nc1ccc2ccccc2c1	-159*
COc1ccc(N(C(=O)c2ccco2)S(=O)(=O)c2cc(OC)ccc2OC)cc1	-113*
COc1ccc(C(=O)NN/C(=N/S(=O)(=O)c2ccc(C)cc2)c2ccccc2)cc1	-81*
COc1cccc(NC(=O)c2cnc(SCC(=O)NCc3ccc4c(c3)OCO4)n(C)c2=O)c1	-82*
Nc1nc2c(C(=O)N3CCOCC3)nnn2c2ccccc12	-66*
SMILES	aSyn UTR act
O=C(c1ccc(F)cc1)c1cc2ccccc2o1	-171*
CCOc1ccc(N/C(N)=N/c2nc(CSc3nnc(C)s3)cc(=O)[nH]2)cc1	84
O=C(CSc1ccccc1)Nc1ccc2c(c1)OCCO2	-63*
CSc1nc2sc(-c3ccccc3)cc2c(=O)n1N	-74*
CCc1ccc(OC(=O)Nc2ccccc2)cc1	-159*
COc1cccc(-c2cc3nc(-c4ccccc4)cc(=O)n3[nH]2)c1	-167*
Cc1nonc1OCCCNc1ccc([N+](=O)[O-])cc1Cl	-84*
CC1(C)COC(/C=C/c2ccc([N+](=O)[O-])cc2)=N1	-93*
O=C(NC1CCN(Cc2ccccc2)CC1)c1ccc(Cn2c(=S)[nH]c3ccc(N4CCOCC4)cc3c2=O)cc1	-92*
CCN(c1ccccc1)S(=O)(=O)c1ccc(Oc2ccc(-n3ccnc3)cc2)nc1	103
CN(Cc1nc(-c2cccc(Cl)c2)no1)C1CCOCC1	-121*
COc1ccc2[nH]c(C(=O)Nc3ccc(C)c(F)c3)cc2c1	-115*
